The campaign covered roughly 16,000 compounds. About 2,600 (16%) were called active. Another 20% or so got no clear call; they are omitted. A selection follows. Unmarked numbers belong to inactive results. Calls follow the shape of the dose curve; as a rule, active = well fitted curve in the direction sought with a large enough effect; inconclusive = small, poorly fitted or top-dose-only effect, or effect the other way; inactive = no such curve, though single readings can be large or run the other way.
Target: Cytochrome P450 2D6 (Homo sapiens) (UniProt P10635)
Sequence (P10635 whole entry, looked up): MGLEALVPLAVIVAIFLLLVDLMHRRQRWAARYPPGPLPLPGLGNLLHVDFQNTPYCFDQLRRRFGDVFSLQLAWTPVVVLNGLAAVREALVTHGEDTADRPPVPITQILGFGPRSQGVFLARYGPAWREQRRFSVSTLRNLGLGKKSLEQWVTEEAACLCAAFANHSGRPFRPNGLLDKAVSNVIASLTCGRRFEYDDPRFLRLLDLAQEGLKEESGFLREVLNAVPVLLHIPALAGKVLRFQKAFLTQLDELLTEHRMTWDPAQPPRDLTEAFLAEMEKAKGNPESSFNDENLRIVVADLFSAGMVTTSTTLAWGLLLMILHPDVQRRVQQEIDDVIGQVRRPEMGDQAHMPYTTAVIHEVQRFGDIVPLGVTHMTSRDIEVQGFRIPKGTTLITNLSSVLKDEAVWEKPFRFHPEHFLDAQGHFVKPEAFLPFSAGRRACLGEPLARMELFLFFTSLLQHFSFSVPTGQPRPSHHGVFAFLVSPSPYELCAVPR
Assay: Cytochrome panel assay with activity outcomes
Settings: recombinant CYP, pro-luciferin dealkylation, luminescence, p450-cyp2d6; series mostly up to 57.1 µM
% is scaled to controls: 0 for no effect and ±100 for the full control effect.

Row | Compound | AC50 | activity, negative = inhibition
1 | Cn1c(=O)c(CCc2ccccc2)nc2cnc(Nc3ccccc3)nc21 | inactive | 
2 | O=C(O)c1cc(-c2ccncc2)nc2ccccc12 |  | 8.68% [at 11.4 µM]
3 | Nc1ccc(S(=O)(=O)NCc2nccs2)cc1 |  | -11% [at 11.4 µM]
4 | CCOC(=O)COc1ccc(/C=C/[N+](=O)[O-])c(OCC(=O)OCC)c1 | inactive | 
5 | COc1ccc(N2C(=O)c3ccccc3NC2c2ccc(OC)c(CSc3ccccn3)c2)cc1 (configuration not stated) | inactive | 
6 | Cc1cc2ccccn2c1C(=O)c1nc(N2CCOCC2)ncc1Cl | inactive | 
7 | CCC(C)(C)n1nnnc1C(C(C)C)N(Cc1ccco1)Cc1cc2cc3c(cc2[nH]c1=O)OCO3 (configuration not stated) | 14.1 µM (active) | 
8 | COc1ccccc1CNc1ncncc1-c1cccc(C#N)c1 | 15.8 µM (active) | 
9 | COc1ccccc1NC(=S)NNC(=O)c1c(Cl)c(C)nn1C | inactive | 
10 | COc1cccc(CN2CCN(Cc3cc(OC)c(OC)cc3[N+](=O)[O-])CC2)c1 | 0.224 µM (active) | 
11 | Cc1ccc(OC(=O)c2cccc(C(=O)Oc3ccc(C)cc3)n2)cc1 | inactive | 
12 | c1ccc(C2=NN[C@@H]3c4ccccc4-c4ccccc4N3C2)cc1 |  | -17.6% [at 11.4 µM]
13 | O=C(/C=C/c1ccc(Cl)cc1)Nc1ccc(N2CCCCC2)cc1 | inactive | 
14 | CSCC[C@H](NC(=O)CC(C)(C)C)c1nc2ccccc2[nH]1 | inactive | 
15 | Cn1c(=O)c2c(n(Cc3ccccc3)c1=O)NC(=O)C2CC(=O)NCc1cccc(Cl)c1 (configuration not stated) | inactive | 
16 | CN(C)Cc1ccccc1-c1cncnc1NCc1cccnc1 | 6.31 µM (active) | 
17 | COc1ccc(C2=NOC(C(=O)NCCN3CCOCC3)C2)cc1 (configuration not stated) | inactive | 
18 | CN1CCCN(S(=O)(=O)c2ccc3c(c2)OCCO3)CC1 | inactive | 
19 | Cc1ccccc1CNc1ncnc2c1ncn2[C@@H]1O[C@@H](CO)[C@H](O)[C@@H]1O | inactive | 
20 | Cc1onc(-c2c(Cl)cccc2Cl)c1C(=O)Nc1ccc2c(c1)OCO2 | 7.08 µM (active) | 
21 | CCOc1ncccc1C(=O)OCC(=O)Nc1cc(C)ccc1C | inactive | 
22 | OCCN1CCOCCOCCN(CCO)CCN(CCO)CC1 | inactive | 
23 | CCOC(=O)N/N=C1/C[C@@H](O)[C@@H](O)[C@@H]2[C@@H]3C(=O)N(C4CCCCC4)C(=O)[C@H]3CC[C@H]12 |  | -11.9% [at 11.4 µM]

Row | Compound | AC50 | activity, negative = inhibition
24 | O=c1c(-c2cccs2)nc2cnc(N3CCNCC3)nc2n1Cc1cccs1 | inactive | 
25 | COc1cccc(-c2nnc3sc(-c4ccc(C)cc4)nn23)c1 | inactive | 
26 | CSCC[C@@H]1NC(=O)C/C=C\[C@@H](C)COC(=O)[C@@H](C)COC1=O |  | 16.4% [at 11.4 µM]
27 | Cc1ccc(C(=O)/C=C2\NCC(C)NC2=O)cc1 (configuration not stated) | inactive | 
28 | CC(C)(C)C(=O)[C@H]1[C@H](c2ccccc2)[C@@]2(N=C(c3ccccc3)OC2=O)C2c3ccccc3C=NN21 (some centres not stated) | inactive | 
29 | Cn1c(N/N=C/c2c[nH]c3ccccc23)nc2ccccc21 | 7.94 µM (active) | 
30 | CC(C)(C)c1cccc(Oc2nn[nH]n2)c1 | inactive | 
31 | COC(=O)c1ccc(NC(=O)Cn2nc(-c3ccncc3)nc2SCC(=O)Nc2nccs2)cc1 | 10 µM (active) | 
32 | Cc1ccc(SCC(=O)NNC(=O)C2CCCCC2)cc1 | inactive | 
33 | CCc1cc2c(=O)c(-c3nc4ccccc4n3C)c(C)oc2c(CN(CC)CC)c1O | inactive | 
34 | COc1ccc(/C=N/NC(=O)CCc2ccccc2)cc1O | inactive | 
35 | COc1cc(OC)c2c(c1)C(=O)c1cc(OC)cc(OC)c1C2=O | inactive | 
36 | CCN(CC)CCNC(=O)c1ccc(Cl)c(S(=O)(=O)Nc2ccccc2OC)c1 | inactive | 
37 | O=C(O)CC[C@@H](C(=O)O)N1C(=O)[C@@H]2[C@@H]3CC[C@H](C3)[C@@H]2C1=O |  | 13.3% [at 11.4 µM]
38 | O=C(c1cn(-c2ccccc2)nc1-c1cccs1)N1CCOCC1 | inactive | 
39 | NNC(=O)CCc1ccc2ccc3ccccc3c2c1 | 1.58 µM (active) | 
40 | O=C(C[n+]1cccc(NC(=O)c2ccccc2)c1)c1ccc(NC(=O)c2ccccc2)cc1 | 14.1 µM (active) | 
41 | Cc1cccc(NC(=O)c2cc(N3C(=O)CCC3=O)ccc2Cl)n1 | inactive | 
42 | C=CCCC(=O)Nc1nc(C)c(-c2csc(Nc3ccc(Cl)cc3)n2)s1 | 17.8 µM (active) | 
43 | CC1(C)CC2(CC(C)(C(=O)CSc3nc4ccccc4s3)OC2=O)C(=O)O1 (configuration not stated) | inactive | 
44 | COc1cc(NC(=O)c2ccccc2)c(OC)cc1NC(=O)CN1CCN(c2ccccn2)CC1 | inactive | 
45 | CC(C)(C[C@@]1(C)NC(=O)NC1=O)OCc1ccccc1 |  | 1.81% [at 11.4 µM]
46 | CCn1c(SCC(=O)Nc2sc3c(c2C#N)CCC(C(C)(C)C)C3)nnc1-c1ccco1 (configuration not stated) | inactive | 

Row | Compound | AC50 | activity, negative = inhibition
47 | CC(=O)Nc1cc(S(=O)(=O)Nc2ccccc2)c(C)cc1C | inactive | 
48 | CCOC(=O)c1c(C)[nH]c2ccc3c(c12)CN1CCc2cc(OC)ccc2[C@@H]1O3 | inactive | 
49 | COc1ccccc1NC(=O)[C@H](COCc1ccccc1)NC(=O)OC(C)(C)C | inactive | 
50 | Clc1ccc(Cl)c(OCc2cc(-c3ccccc3Cl)on2)c1 | inactive | 
51 | C/C(=N\N1CCN(C2c3ccccc3-c3ccccc32)CC1)c1cccnc1 | 2 µM (active) | 
52 | Cc1cc(C)nc(NC(=O)CCCC(=O)O)c1 | inactive | 
53 | CCC(=O)Nc1ccc(C(=O)NNC(=O)c2cccs2)cc1 | inactive | 
54 | CC(C)CNS(=O)(=O)c1cc(C(=O)N2CC(C)OC(C)C2)c(Cl)cc1Cl (configuration not stated) | inactive | 
55 | COc1ccccc1CC(=O)Nc1cc2oc3ccccc3c2cc1OC | inactive | 
56 | NCCNC(=O)c1ccc(Cl)cc1 | inactive | 
57 | C[C@@](N)(C(=O)O)c1ccc(S(=O)(=O)O)cc1 | inactive | 
58 | C[C@@]12CC3CC(N)(C1)C[C@@](C)(C3)C2 | inactive | 
59 | Cn1c(-c2ccc3c(c2)OCO3)cc(=O)c2ccccc21 | 1.58 µM (active) | 
60 | Cc1ccc(COn2c(-c3ccc(Cl)cc3)nc3ccc([N+](=O)[O-])cc32)cc1 | inactive | 
61 | Cc1nc(S(=O)(=O)NC2CCCCC2)c(C#N)c(C)c1Cl | inactive | 
62 | CC1=C(C(=O)O)N2C(=O)C(NC(=O)c3ccn(C)n3)C2SC1 (configuration not stated) | inactive | 
63 | COCC(=O)N1CCC2(CC1)CCN(c1ncccn1)CC2 | inactive | 
64 | O=C(CSc1nc2ccccc2s1)N1c2ccccc2Sc2ccc(C(F)(F)F)cc21 | inactive | 
65 | Cc1cccc(C)c1NC(=O)c1cc2c(=O)c3ccccc3oc2nc1C(F)(F)F | inactive | 
66 | CCN(CC)C(=O)C1CCN(S(=O)(=O)c2ccc3oc4ccccc4c3c2)CC1 | inactive | 
67 | NC(=O)C1(N2CCCCC2)CCN(C(=O)c2cccn3c(=O)c4cc(Cl)ccc4nc23)CC1 | inactive | 
68 | Nc1nc(-c2cccnc2)cc(-c2cc(-c3cccnc3)nc(N)n2)n1 |  | -6.86% [at 11.4 µM]
69 | COc1ccccc1N1CCN(CCCNc2cc(=O)n(C)c(=O)n2C)CC1 | inactive | 

Row | Compound | AC50 | activity, negative = inhibition
70 | Cc1cc(N2C(=O)C(O)=C(C(=O)c3ccco3)C2c2ccc(O)cc2)no1 (configuration not stated) | inactive | 
71 | CC[C@@H]1OC(=O)[C@H](C)[C@H](O[C@@H]2C[C@](C)(OC)[C@H](O)[C@H](C)O2)[C@H](C)[C@H](O[C@@H]2O[C@@H](C)C[C@@H](N(C)C)[C@@H]2O)[C@](C)(O)C[C@H](C)C(=NOCOCCOC)[C@H](C)[C@H](O)[C@]1(C)O | inactive | 
72 | CC(C)c1cccc2cc3c(nc12)-c1cccc(=O)n1C3 | inactive | 
73 | NC(=O)N[C@H]1NC(=O)NC1=O | inactive | 
74 | COc1ccc(CNc2ncnc3ccc(-c4ccccc4CN(C)C)cc23)c(OC)c1 | 1.26 µM (active) | 
75 | Cc1nc(NC(=O)c2ccccc2)sc1-c1csc(Nc2cccc(Cl)c2)n1 | 10 µM (active) | 
76 | Cc1ccc(S(=O)(=O)NCc2ccccc2)cc1 | inactive | 
77 | O=C(c1ccc(C(F)(F)F)cc1)c1c[nH]c(C(=O)NCCCn2ccnc2)c1 | 2.51 µM (active) | 
78 | COCCN1CN=C(Nc2nc3ccccc3o2)NC1 | inactive | 
79 | CN(C)C(=O)c1ccc(-c2nc(-n3ccnc3)c3ccccc3n2)cc1 | 15.8 µM (active) | 
80 | COc1ncc2nc(CCc3ccccc3)c(=O)n(-c3ccccc3)c2n1 | inactive | 
81 | COc1ccc(Cl)cc1N=Nc1ncc[nH]1 | 2.51 µM (active) | 
82 | CC(C)=CCC1=C(OCC(=O)O)C(=O)c2ccccc2C1=O | 3.16 µM (active) | 
83 | C1CCc2nnnn2CC1 | inactive | 
84 | Cc1c(Cl)cccc1Nc1ccccc1C(=O)O | inactive | 
85 | COCCn1c(=O)c(-c2cccc(C#N)c2)nc2cnc(N3CCN(C)CC3)nc21 | inactive | 
86 | COCCCNCCCCOc1c(Cl)cc(C)cc1Br | 0.708 µM (active) | 
87 | Cn1c(=O)n(C)c2cc(S(=O)(=O)O)ccc21 | inactive | 
88 | COc1ccc(CNc2ncnc3ccc(-c4ccccc4C#N)cc23)c(OC)c1 | inactive | 
89 | CC(C)[C@H](CO)Nc1nc(Nc2ccc(C(=O)O)c(Cl)c2)c2ncn(C(C)C)c2n1 | inactive | 
90 | CN(C)CCNC(=O)C(C(=O)c1ccc(F)cc1)n1ccccc1=O (configuration not stated) | inactive | 
91 | CC(=O)SCC[N+](C)(C)C | inactive | 
92 | CCOc1ccc(C(F)(F)F)cc1NC(C)=O | inactive | 

Source: PubChem BioAssay AID1851 (National Center for Advancing Translational Sciences (NCATS), 2009)
